Laboratory results reported in PubChem BioAssay (EPA / NIEHS).
The source holds several records for some structures; these can differ, active in one and inactive in another. The source made the active and inactive calls. The calls were made as follows: active = hit-call score of the fitted dose curve at least 0.9, where 1 is the maximum; inactive = score below 0.9.

Columns and labels:
[1] = ATG_GLI_CIS: Attagene CIS-FACTORIAL HepG2 Assay for human Zinc Finger Protein GLI1 (AID 2282945); conditions: HepG2, Attagene cis-factorial reporter mRNA, GLI element; actives raise or lower the signal
In short: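 HepG2 cells transiently transfected with cis-promoter multiplexed reporter units report endogenous transcription factor activity. After 24 h chemical exposure, reporter mRNA was quantified by RT-PCR, 6-FAM labelling, HpaI digestion and capillary electrophoresis, with bidirectional fitting against DMSO.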

[2] = ATG_GRE_CIS: Attagene CIS-FACTORIAL HepG2 Assay for human Glucocorticoid Response Elements (GRE) (AID 2282947); conditions: HepG2 GRE cis-reporter, Attagene multiplex mRNA; actives raise or lower the signal
In short: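 Following 24 h chemical exposure of transiently transfected HepG2 cells, total RNA was reverse-transcribed and reporter cDNA amplified, fluorescently labelled and sized by capillary electrophoresis. Signal gain or loss was fitted relative to DMSO vehicle.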

[3] = ATG_ISRE_CIS: Attagene CIS-FACTORIAL HepG2 Assay for human Interferon Regulatory Factor 1 (IRF1) binding to an Interferon-Stimulated Response Element (ISRE) (AID 2282948); conditions: HepG2 ISRE cis-reporter (Attagene), mRNA transcription readout; actives raise or lower the signal
In short: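 Cell-based cis-reporter assay; HepG2; 24 h exposure; reporter mRNA by RT-PCR plus capillary electrophoresis fluorescence; activity in either direction scored relative to DMSO.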

[4] = ATG_M_32_CIS: Attagene CIS-FACTORIAL HepG2 Assay for M32 Transcription Factor (Internal Marker) (AID 2282949); conditions: HepG2 Attagene cis-factorial M32 reporter, mRNA; actives raise or lower the signal;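 also: background control marker of the multiplexed CIS panel rather than a real target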
In short: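 HepG2 cells transiently transfected with multiplexed cis-regulated reporter units, dosed 24 h. Reporter mRNA quantified by RT-PCR, 6-FAM labelling, HpaI digestion and capillary electrophoresis; bidirectional fit vs DMSO.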

[5] = ATG_M_06_CIS: Attagene CIS-FACTORIAL HepG2 Assay for M06 Transcription Factor (Internal Marker) (AID 2282950); conditions: HepG2 Attagene CIS-FACTORIAL M06 internal marker reporter; actives raise or lower the signal
In short: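 Cells (HepG2, transiently carrying cis-driven reporter units) receive chemical for 24 h before RNA isolation. Reporter cDNA is PCR-amplified, FAM-labelled by primer extension, HpaI-digested and sized on a capillary analyser.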

[6] = target: Hypoxia-inducible factor 1-alpha (Homo sapiens) (UniProt Q16665); experiment: ATG_HIF1a_CIS: Attagene CIS-FACTORIAL HepG2 Assay for human Hypoxia Inducible Factor 1 (HIF1A) (AID 2282951); conditions: HepG2 Attagene cis-factorial HIF1a reporter transcription; actives raise or lower the signal
Sequence of Hypoxia-inducible factor 1-alpha (Homo sapiens) (Q16665 whole entry, looked up): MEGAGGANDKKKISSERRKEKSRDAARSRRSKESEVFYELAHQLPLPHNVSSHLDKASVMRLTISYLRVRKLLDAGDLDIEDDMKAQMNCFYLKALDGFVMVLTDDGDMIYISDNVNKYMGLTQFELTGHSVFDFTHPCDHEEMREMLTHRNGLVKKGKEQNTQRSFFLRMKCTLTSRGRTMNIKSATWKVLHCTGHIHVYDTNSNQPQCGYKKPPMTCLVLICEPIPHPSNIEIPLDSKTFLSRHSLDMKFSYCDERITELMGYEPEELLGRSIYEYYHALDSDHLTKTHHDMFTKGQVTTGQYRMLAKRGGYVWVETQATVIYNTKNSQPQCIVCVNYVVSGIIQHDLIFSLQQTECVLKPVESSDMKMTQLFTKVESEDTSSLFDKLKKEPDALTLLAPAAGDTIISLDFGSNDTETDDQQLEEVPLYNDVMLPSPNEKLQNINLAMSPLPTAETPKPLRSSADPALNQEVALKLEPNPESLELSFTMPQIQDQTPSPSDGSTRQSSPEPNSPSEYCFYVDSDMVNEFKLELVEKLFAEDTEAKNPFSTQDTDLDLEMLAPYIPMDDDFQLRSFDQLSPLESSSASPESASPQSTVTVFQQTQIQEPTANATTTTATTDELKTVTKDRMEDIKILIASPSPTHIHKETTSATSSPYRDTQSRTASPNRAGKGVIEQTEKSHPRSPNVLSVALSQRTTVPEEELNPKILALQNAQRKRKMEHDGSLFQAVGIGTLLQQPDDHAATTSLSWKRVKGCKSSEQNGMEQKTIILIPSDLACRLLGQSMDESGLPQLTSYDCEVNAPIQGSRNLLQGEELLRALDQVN
In short: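 Activity is fitted in both directions relative to DMSO. Reporter transcripts are read by RT-PCR, fluorescent primer extension and capillary electrophoresis after 24 h chemical treatment. The cells are HepG2 carrying transiently transfected cis-element-driven reporter units responding to endogenous factors.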

[7] = target: Hepatocyte nuclear factor 6 (Homo sapiens) (UniProt Q9UBC0); experiment: ATG_HNF6_CIS: Attagene CIS-FACTORIAL HepG2 Assay for human Hepatocyte Nuclear Factor 6 (HNF6) (AID 2282952); conditions: HepG2 Attagene cis-factorial HNF6 reporter transcription; actives raise or lower the signal
Sequence of Hepatocyte nuclear factor 6 (Homo sapiens) (Q9UBC0 whole entry, looked up, the tested form may be a part): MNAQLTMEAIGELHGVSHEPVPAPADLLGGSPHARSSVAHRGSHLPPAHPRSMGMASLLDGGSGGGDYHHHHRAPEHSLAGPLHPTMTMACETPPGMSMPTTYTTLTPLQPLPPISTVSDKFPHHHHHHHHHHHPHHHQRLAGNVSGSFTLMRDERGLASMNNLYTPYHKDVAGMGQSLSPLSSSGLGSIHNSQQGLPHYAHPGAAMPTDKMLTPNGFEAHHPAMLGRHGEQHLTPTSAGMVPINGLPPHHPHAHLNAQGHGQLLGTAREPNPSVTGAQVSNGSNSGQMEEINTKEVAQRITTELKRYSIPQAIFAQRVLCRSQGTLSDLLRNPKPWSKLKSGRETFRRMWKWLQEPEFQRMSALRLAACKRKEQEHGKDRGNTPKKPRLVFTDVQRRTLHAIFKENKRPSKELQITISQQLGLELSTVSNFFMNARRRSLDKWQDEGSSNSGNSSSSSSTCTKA
In short: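 Reporter mRNA induction or loss in HepG2 after 24 h exposure; transient cis-MRTU transfection; fragments quantified by capillary electrophoresis; bidirectional analysis, DMSO as negative control.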

[8] = target: Heat shock factor protein 1 (Homo sapiens) (UniProt Q00613); experiment: ATG_HSE_CIS: Attagene CIS-FACTORIAL HepG2 Assay for human Heat Shock Transcription Factor 1 (HSE) (AID 2282953); conditions: HepG2 HSE cis-reporter, Attagene RNA transcription; actives raise or lower the signal
Sequence of Heat shock factor protein 1 (Homo sapiens) (Q00613 whole entry, looked up): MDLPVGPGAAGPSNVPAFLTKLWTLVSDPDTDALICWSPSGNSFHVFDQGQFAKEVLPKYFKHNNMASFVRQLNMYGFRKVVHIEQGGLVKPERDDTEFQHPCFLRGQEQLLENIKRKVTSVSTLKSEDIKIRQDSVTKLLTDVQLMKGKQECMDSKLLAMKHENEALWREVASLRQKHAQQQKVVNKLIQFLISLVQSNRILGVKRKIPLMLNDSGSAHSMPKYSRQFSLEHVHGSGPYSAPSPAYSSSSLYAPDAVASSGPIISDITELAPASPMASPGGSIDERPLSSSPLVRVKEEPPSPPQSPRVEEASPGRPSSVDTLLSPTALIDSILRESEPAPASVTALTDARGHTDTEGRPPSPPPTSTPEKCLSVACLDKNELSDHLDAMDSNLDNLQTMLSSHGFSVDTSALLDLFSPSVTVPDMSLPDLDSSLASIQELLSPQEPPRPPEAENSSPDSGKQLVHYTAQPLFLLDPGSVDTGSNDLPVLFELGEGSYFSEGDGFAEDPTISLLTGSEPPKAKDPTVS
In short: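 Liver-derived HepG2 cells carry transiently introduced multiple reporter units governed by cis promoters. Reporter RNA measured 24 h post-dose through reverse transcription, PCR amplification, fluorescent labelling and capillary electrophoresis, normalised to DMSO.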

[9] = ATG_MRE_CIS: Attagene CIS-FACTORIAL HepG2 Assay for human Metal Responsive Element (MRE) (AID 2282954); conditions: HepG2 MRE cis-reporter transcription, Attagene multiplex; actives raise or lower the signal
In short: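 Step one: transfect HepG2 with cis-regulated reporter units. Step two: dose 24 h. Step three: isolate RNA, RT-PCR, 6-FAM label, HpaI digest, capillary electrophoresis. Fit bidirectionally to DMSO.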

[10] = ATG_PBREM_CIS: Attagene CIS-FACTORIAL HepG2 Assay for human Phenobarbital-responsive Enhancer Module (PBREM) (AID 2282955); conditions: HepG2 PBREM cis-reporter, Attagene multiplexed transcription; actives raise or lower the signal
In short: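 Endogenous transcription factor activity was read from reporter transcripts in transiently transfected human HepG2 liver cells after 24 h dosing. RT-PCR products were fluorescently labelled, HpaI-cut and sized by capillary electrophoresis; activity fitted bidirectionally against DMSO baseline.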

[11] = target: Paired box protein Pax-6 (Homo sapiens) (UniProt P26367); experiment: ATG_Pax6_CIS: Attagene CIS-FACTORIAL HepG2 Assay for human Paired Box 6 (PAX6) (AID 2282956); conditions: HepG2 CIS-FACTORIAL PAX6 reporter transcription, RNA readout; actives raise or lower the signal
Sequence of Paired box protein Pax-6 (Homo sapiens) (P26367 whole entry, looked up): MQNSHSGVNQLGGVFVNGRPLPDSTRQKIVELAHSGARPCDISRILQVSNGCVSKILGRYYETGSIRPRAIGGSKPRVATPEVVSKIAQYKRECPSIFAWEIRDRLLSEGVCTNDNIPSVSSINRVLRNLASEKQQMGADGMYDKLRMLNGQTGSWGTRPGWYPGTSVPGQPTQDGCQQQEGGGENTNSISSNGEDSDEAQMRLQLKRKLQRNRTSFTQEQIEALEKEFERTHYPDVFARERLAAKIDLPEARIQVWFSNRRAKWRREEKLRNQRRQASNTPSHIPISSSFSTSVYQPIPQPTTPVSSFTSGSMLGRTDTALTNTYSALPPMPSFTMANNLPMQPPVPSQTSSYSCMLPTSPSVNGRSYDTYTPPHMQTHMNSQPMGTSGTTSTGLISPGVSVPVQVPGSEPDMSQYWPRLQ
In short: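 Multiplexed cis-reporter HepG2 system; 24 h treatment; reporter mRNA read by RT-PCR/CE fluorescence; bidirectional fit vs DMSO.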

[12] = ATG_PXRE_CIS: Attagene CIS-FACTORIAL HepG2 Assay for human Pregnane X Receptor Element (PXRE) (AID 2282957); conditions: HepG2 Attagene CIS-FACTORIAL PXRE reporter, mRNA; actives raise or lower the signal
In short: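 Transiently transfected HepG2 cells were dosed and incubated for 24 h. RNA was then isolated, DNase-treated, reverse-transcribed and reporter sequences amplified. Labeled, HpaI-digested fragments were quantified by capillary electrophoresis against DMSO.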

[13] = ATG_PPRE_CIS: Attagene CIS-FACTORIAL HepG2 Assay for human Peroxisome Proliferator-activated Response Element (PPRE) (AID 2282958); conditions: HepG2 PPRE cis-element reporter, Attagene transcription factor profiling; actives raise or lower the signal
In short: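 Endogenous PPRE-driven transcription is measured in HepG2 cells carrying transfected multi-reporter constructs. Reporter transcripts are quantified by RT-PCR, HpaI digestion and capillary electrophoresis 24 h after dosing. DMSO baseline, bidirectional fit.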

[14] = ATG_Sox_CIS: Attagene CIS-FACTORIAL HepG2 Assay for human SRY-box transcription factor (SOX) (AID 2282960); conditions: HepG2 Attagene cis-factorial SOX reporter, mRNA; actives raise or lower the signal
In short: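 Reporter transcripts, measured by RT-PCR and capillary electrophoresis of labelled fragments, report endogenous SOX transcription factor activity. Transiently transfected human HepG2 cells receive chemical for 24 h; changes in either direction are fitted relative to DMSO.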

[15] = target: Transcription factor Sp1 (Homo sapiens) (UniProt P08047); experiment: ATG_Sp1_CIS: Attagene CIS-FACTORIAL HepG2 Assay for human Specificity Protein 1 (Sp1) (AID 2282961); conditions: HepG2 Sp1 cis-reporter transcription, actives raise or lower the signal
Sequence of Transcription factor Sp1 (Homo sapiens) (P08047 whole entry, looked up): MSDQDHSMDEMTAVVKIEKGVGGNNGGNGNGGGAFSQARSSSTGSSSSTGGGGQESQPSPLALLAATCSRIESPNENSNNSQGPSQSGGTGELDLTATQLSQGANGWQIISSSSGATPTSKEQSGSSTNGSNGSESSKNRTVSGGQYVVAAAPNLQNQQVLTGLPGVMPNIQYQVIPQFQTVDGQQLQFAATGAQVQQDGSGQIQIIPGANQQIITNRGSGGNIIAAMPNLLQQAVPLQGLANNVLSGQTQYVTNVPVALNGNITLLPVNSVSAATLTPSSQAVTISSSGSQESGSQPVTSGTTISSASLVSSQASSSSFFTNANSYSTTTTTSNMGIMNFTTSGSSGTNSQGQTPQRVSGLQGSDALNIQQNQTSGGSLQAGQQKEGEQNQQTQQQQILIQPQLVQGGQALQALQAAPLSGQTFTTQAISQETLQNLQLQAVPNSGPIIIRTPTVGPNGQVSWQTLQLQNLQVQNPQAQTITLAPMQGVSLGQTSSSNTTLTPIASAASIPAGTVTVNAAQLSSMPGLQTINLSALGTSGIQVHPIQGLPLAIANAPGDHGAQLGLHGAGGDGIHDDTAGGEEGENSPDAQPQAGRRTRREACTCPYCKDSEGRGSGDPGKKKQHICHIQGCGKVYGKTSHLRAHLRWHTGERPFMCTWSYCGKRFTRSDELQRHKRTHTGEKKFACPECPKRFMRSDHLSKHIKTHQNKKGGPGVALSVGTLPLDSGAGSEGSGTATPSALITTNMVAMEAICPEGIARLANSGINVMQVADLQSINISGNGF
In short: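 Read-out is reporter transcript level, measured by RT-PCR and fluorescent capillary electrophoresis after 24 h chemical treatment. System: transiently transfected HepG2 cells reporting endogenous transcription factor activity; gain or loss fitted against DMSO baseline.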

[16] = target: Signal transducer and activator of transcription 3 (Homo sapiens) (UniProt P40763); experiment: ATG_STAT3_CIS: Attagene CIS-FACTORIAL HepG2 Assay for human Signal Transducer and Activator of Transcription 3 (STAT3) (AID 2282963); conditions: HepG2, Attagene cis-factorial STAT3 reporter transcription; actives raise or lower the signal
Sequence of Signal transducer and activator of transcription 3 (Homo sapiens) (P40763 whole entry, looked up): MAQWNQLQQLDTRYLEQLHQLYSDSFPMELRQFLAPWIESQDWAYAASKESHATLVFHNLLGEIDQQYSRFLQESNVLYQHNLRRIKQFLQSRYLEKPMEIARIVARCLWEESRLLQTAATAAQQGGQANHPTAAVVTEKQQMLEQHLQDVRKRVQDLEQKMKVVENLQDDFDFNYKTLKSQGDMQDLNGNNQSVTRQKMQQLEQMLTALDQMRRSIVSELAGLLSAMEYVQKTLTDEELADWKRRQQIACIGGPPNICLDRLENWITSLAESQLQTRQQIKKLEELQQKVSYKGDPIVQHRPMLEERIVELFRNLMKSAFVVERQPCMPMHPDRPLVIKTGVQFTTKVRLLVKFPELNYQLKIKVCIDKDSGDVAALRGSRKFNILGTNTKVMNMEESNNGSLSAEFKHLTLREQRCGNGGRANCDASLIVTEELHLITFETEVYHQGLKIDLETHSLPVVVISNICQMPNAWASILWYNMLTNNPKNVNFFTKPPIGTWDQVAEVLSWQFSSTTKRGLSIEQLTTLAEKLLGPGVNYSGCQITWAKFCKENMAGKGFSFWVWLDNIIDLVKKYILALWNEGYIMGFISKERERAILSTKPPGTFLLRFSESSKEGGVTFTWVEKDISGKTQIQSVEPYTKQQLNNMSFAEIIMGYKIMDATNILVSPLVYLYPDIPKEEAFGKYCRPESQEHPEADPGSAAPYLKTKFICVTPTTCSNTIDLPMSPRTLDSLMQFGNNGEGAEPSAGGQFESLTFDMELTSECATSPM
In short: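 Transcript-level reporter assay. HepG2 transient MRTU transfection, 24 h exposure, fluorescence detection after RT-PCR and CE; DMSO baseline.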

[17] = ATG_TA_CIS: Attagene CIS-FACTORIAL HepG2 Assay for human TA Basal Promoter (AID 2282964); conditions: HepG2 Attagene CIS-factorial TA basal promoter reporter; actives raise or lower the signal
In short: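 Background internal-marker endpoint from a 52-component HepG2 cis-reporter panel. Cells treated 24 h; reporter transcripts quantified via RT-PCR and CE fluorescence against DMSO baseline.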

[18] = ATG_RORE_CIS: Attagene CIS-FACTORIAL HepG2 Assay for human RAR-related Orphan Receptor Element (RORE) (AID 2282959); conditions: HepG2 Attagene cis-factorial RORE reporter, mRNA; actives raise or lower the signal
In short: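 RORE reporter transcripts reflecting endogenous factor activity were read after 24 h compound exposure of transfected HepG2 cells, using reverse transcription, PCR, fluorescent labelling and capillary electrophoresis sizing. Gain or loss fitted against DMSO.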

[19] = ATG_SREBP_CIS: Attagene CIS-FACTORIAL HepG2 Assay for human Sterol Regulatory Element Binding (SREBP) (AID 2282962); conditions: HepG2 Attagene cis-factorial SREBP reporter, mRNA; actives raise or lower the signal
In short: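 mRNA induction of transfected cis-promoter reporters in HepG2 cells, 24 h post-dose. Detection: RT-PCR with 6-FAM-labelled products, HpaI digest, capillary electrophoresis. DMSO served as negative control and baseline.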

[20] = target: Bile acid receptor (Homo sapiens) (UniProt Q96RI1); experiment: ATG_IR1_CIS: Attagene CIS-FACTORIAL HepG2 Assay for human Nuclear Receptor Subfamily 1 Group H Member 4 (NR1H4), IR1 submotif (AID 2282946); conditions: IR1 reporter transcription, actives raise or lower the signal
Sequence of Bile acid receptor (Homo sapiens) (Q96RI1 whole entry, looked up): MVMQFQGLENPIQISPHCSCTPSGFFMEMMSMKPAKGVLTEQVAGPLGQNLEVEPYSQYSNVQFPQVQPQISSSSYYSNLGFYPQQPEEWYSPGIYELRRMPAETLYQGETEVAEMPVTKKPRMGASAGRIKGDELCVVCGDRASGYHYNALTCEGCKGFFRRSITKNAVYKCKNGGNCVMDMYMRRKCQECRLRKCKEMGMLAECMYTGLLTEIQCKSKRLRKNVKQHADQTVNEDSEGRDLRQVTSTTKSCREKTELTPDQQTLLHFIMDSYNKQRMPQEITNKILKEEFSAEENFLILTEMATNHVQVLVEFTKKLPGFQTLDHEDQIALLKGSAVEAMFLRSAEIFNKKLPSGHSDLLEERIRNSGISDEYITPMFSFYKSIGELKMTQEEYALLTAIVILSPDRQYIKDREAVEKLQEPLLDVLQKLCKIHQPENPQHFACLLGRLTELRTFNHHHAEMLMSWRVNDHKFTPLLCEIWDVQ
In short: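 Transient MRTU transfection, HepG2; 24 h dosing; RNA → RT-PCR → 6-FAM primer extension → HpaI digest → capillary electrophoresis fluorescence. Gain/loss of signal fitted relative to DMSO.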

Measured: AC50

CNC(=O)Oc1ccccc1OC(C)C
not listed: [18] | [19] | [20]
inactive: all other assays above

CCC(C)Nc1c([N+](=O)[O-])cc(C(C)(C)C)cc1[N+](=O)[O-] (stereo unspecified)
active: [9] 31.6 µM | [12] 3.43 µM | [18] 24.1 µM
not listed: [5] | [7] | [8] | [10] | [20]
inactive: all other assays above

COP(=O)(OC)OC=C(Cl)Cl
active: [3] 50 µM | [9] 36.7 µM | [12] 21.8 µM | [13] 22.9 µM
not listed: [2] | [7] | [10] | [18] | [19] | [20]
inactive: all other assays above

CC(C)(C)C(O)C(Oc1ccc(Cl)cc1)n1cncn1 (stereo unspecified)
active: [9] 7.83 µM | [12] 1.27 µM [middle of 6 runs]
inactive: [1] | [3] | [4] | [6] | [8] | [9] | [11] | [14] | [15] | [16] | [17]

CCOC1Oc2ccc(OS(C)(=O)=O)cc2C1(C)C (stereo unspecified)
inactive: [1] | [3] | [4] | [6] | [11] | [14] | [15] | [16] | [17]
active: [9] 50 µM | [12] 5.08 µM | [13] 30.8 µM

Clc1ccccc1-c1nnc(-c2ccccc2Cl)nn1
active: [13] 8.03 µM
not listed: [2] | [5] | [7] | [10] | [18] | [19] | [20]
inactive: all other assays above

[2H]C1([2H])[n+]2ccccc2-c2cccc[n+]2C1([2H])[2H]
active: [12] 18.6 µM
not listed: [5] | [7] | [10] | [19] | [20]
inactive: all other assays above

CNC(=O)Oc1cccc(N=CN(C)C)c1
active: [9] 72.1 µM | [13] 32.7 µM
not listed: [2] | [7] | [10] | [18] | [19]
inactive: all other assays above

CC(C)OC(=O)Nc1cccc(Cl)c1
active: [9] 50 µM | [12] 15.5 µM | [13] 47.1 µM
not listed: [2] | [5] | [7] | [10] | [18] | [19]
inactive: all other assays above

O=C(O)COc1ccc(Cl)cc1Cl
not listed: [7] | [8] | [10] | [13] | [18] | [20]
inactive: all other assays above

C[C@H]1[C@H](c2ccc(Cl)cc2)SC(=O)N1C(=O)NC1CCCCC1
active: [9] 38.3 µM | [12] 1.93 µM
not listed: [5] | [7] | [10] | [13] | [18] | [20]
inactive: all other assays above

COP(=S)(OC)Oc1ccc([N+](=O)[O-])cc1
not listed: [2] | [5] | [10] | [18]
inactive: all other assays above

C#CCN1C(=O)COc2cc(F)c(N3C(=O)C4=C(CCCC4)C3=O)cc21
active: [12] 23.8 µM | [13] 12.5 µM
not listed: [5] | [7] | [10] | [18] | [19] | [20]
inactive: all other assays above

O=C(O)CCCOc1ccc(Cl)cc1Cl
inactive: [1] | [3] | [4] | [6] | [8] | [9] | [11] | [12] | [13] | [14] | [15] | [16] | [17]
active: [12] 27.1 µM | [13] 22.9 µM

O=C1c2ccccc2C(=O)N1SC(Cl)(Cl)Cl
active: [12] 15.8 µM
not listed: [2] | [5] | [7] | [10] | [18]
inactive: all other assays above
